ELG1 genotox: genotoxicity induction in ELG1-luciferase HEK293T cells; 330,000 tested, 1.3% active; HEK293T ELG1-luciferase reporter, luminescence, 16 h; AID 504466; Potency, µM (top dose mostly 46 µM), inactives show at the top dose activity change, positive = activation, actives largely listed as activators; note: % of control where 0% means no effect; nearly all actives have a fitted effect of over 60% in size
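After overnight (16 hr) compound treatment at 37 °C, ELG1-luciferase HEK293T cells were lysed with ONE-Glo; luminescence quantified 30 min later at room temperature.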
Rab9 promoter act: activators of Rab9 promoter; 320,000 tested, 2.8% active; Potency, µM (top dose mostly 9.22 µM), without a hit: top-dose activation, negative = inhibition, actives largely listed as activators; Huh7 Rab9 promoter-luciferase reporter, luminescence, 24 h; note: % of control where 0% means no effect; nearly all actives have a fitted effect of over 60% in size
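Quantitative HTS format; Huh7 Rab9-luciferase reporter cells (1500/well) receive compound 2 h post-plating, incubate 24 h at 37 °C, then get luciferase reagent for 10 min before luminescence reading.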
NPC1 promoter act: activates the NPC1 promoter; 320,000 tested, 2.4% active; Huh7 NPC1 promoter luciferase reporter, 24 h; Potency, µM (series often up to 9.22 µM), without a hit: at the top dose activation, usual class: activators; note: % of control where 0% means no effect; nearly all actives have a fitted effect of over 60% in size
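Huh7 cells stably carrying NPC1 promoter–luciferase, plated in Opti-MEM with 10% FBS for 2 h, were exposed to compound in DMSO for 24 h at 37 °C; luciferase reagent was added for 10 min and luminescence read.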
SMN2 splice up: increases expression of the SMN2 splice variant; HEK293 SMN2-luciferase splicing reporter, luminescence, 30-36 h; Potency, µM (series often up to 46.1 µM), for inactives: top-dose activity change, positive = activation, actives largely listed as activators; 210,000 tested, 2.8% active; note: % of control where 0% means no effect; nearly all actives have a fitted effect of over 55% in size
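qHTS luciferase splicing reporter: luminescence rises when SMN2 exon 7 is included in transfected HEK293 cells. Compound exposure lasted 30-36 h at 37C, with 4.5 mM final sodium butyrate as control, followed by a ONE-Glo read.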
FLuc modulator: counter-screen for miR-21 project: firefly luciferase inhibitors or activators; P08659; purified FLuc, Km substrates, luminescence inhibition; Potency, µM (series often up to 57.5 µM), inactives show at the highest dose activity change, negative = inhibition, hits mostly inhibitors; 360,000 tested, 6.9% active; AID 588342;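 note: plate controls were vehicle for no effect and reference inhibitor for full effect; nearly all actives have a fitted effect of over 55% in size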
Target sequence (P08659 whole entry, looked up): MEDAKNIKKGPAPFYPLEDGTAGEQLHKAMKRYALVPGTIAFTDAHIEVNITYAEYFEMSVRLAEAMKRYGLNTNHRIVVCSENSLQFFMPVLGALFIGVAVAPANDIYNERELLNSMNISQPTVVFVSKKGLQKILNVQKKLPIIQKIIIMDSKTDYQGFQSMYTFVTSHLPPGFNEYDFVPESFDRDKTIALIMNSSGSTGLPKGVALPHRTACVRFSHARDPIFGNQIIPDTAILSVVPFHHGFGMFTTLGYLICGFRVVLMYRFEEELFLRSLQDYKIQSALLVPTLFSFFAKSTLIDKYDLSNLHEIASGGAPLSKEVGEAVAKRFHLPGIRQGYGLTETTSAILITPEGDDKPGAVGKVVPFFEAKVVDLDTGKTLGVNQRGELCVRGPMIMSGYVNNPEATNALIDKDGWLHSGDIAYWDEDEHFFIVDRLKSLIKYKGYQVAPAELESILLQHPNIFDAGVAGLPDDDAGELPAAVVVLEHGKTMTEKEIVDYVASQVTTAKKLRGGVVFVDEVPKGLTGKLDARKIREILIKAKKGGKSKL
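Purified P. pyralis luciferase (10nM final) with 10uM D-luciferin and 10uM ATP (Km levels) in 50mM Tris acetate pH 7.5, 10mM Mg acetate, 0.01% Tween-20, 0.05% BSA; qHTS 6-point titration, ~60 µM downward; luminescence read.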
* hit, by the source's call; u = inconclusive; x = not tested or not shown; [ ] = dose if it differs, or a comment. A selection: hits, their analogues and other compounds. The true share with any hit is near 7.4%. Calls come from the whole dose curve; as a rule, active = well fitted curve in the direction sought with a large enough effect; inconclusive = small, poorly fitted or top-dose-only effect, or another doubt; inactive = no such curve, though single readings can be large; an effect the other way counts as inactive or inconclusive. Potency is the fitted concentration of half-maximal effect.

SMILES | ELG1 genotox | Rab9 promoter act | NPC1 promoter act | SMN2 splice up | FLuc modulator
COC(=O)CCC(=O)OC1(C)C(=O)C=C2C=C(c3ccc(C#N)cc3)OC=C2C1=O (stereo not given) | x | x | x | 7% | x
CCOC(=O)C1CCCCN1C(=O)CCc1c(C)nc2cc(-c3ccccc3)nn2c1C (stereo not given) | -13% | -3% | 9% | -49% | 15µM*
COc1ccc(/C=C/C2=NNC(=O)CC2)cc1 | u | 2.8µM* | 27% | 16µM* | u
COc1cc([N+](=O)[O-])ccc1NC(=O)COC(=O)C=C(C)C | 0% | 3% | 0% | 10% | 3%
CC(C)(C)c1cc(OC(=O)c2ccccc2F)ccc1O | -1% | -2% | 1% | x | 27µM*
Nc1c(O)ccc2c1C(=O)c1ccccc1C2=O | 10% | 2% | 14% | 29% | 17µM*
COc1cc(OC)cc(C(=O)Nc2cccc(NC(=O)c3ccccc3)c2)c1 | -7% | 0% | -4% | x | 17µM*
Cc1cc(C)nc(NC(=O)CSc2nc3cc(Cl)ccc3s2)n1 | 1% | 0% | 0% | 23% | u
C/C(=N\NC(=O)c1c[nH]c2ccccc12)c1ccccn1 | u | u | 2.5µM* | 24% | 11µM*
COc1ccccc1C(=O)Nc1ccc(C(=O)Nc2ccccc2C(=O)O)cc1 | -8% | 4% | 2% | x | 0%
C/C(=N\Nc1ccc(Cl)c(C(=O)O)c1)c1cccc2ccccc12 | 27% | 16% | 4% | x | u
CC(=O)Nc1nnc(SCc2ccc(C(=O)Nc3ccccc3F)cc2)s1 | 9% | 14% | -5% | -17% | 4%
CCN1CCc2c(sc(NC(=O)c3ccc4ccccc4c3)c2C(N)=O)C1 | 8% | 14% | 21% | x | 2.4µM*
Cc1cc(C(=O)N/N=C/c2c[nH]c3ccccc23)cs1 | 17% | 11% | 16% | u | 15µM*
NC(=O)c1ccccc1N/C=C/C(=O)c1cccs1 | 2.1µM* | 0.89µM* | 1.8µM* | 7.1µM* | 2.7µM*
COc1ccc(-c2cc(C(=O)NC(C)c3ccccn3)c3ccccc3n2)cc1OC (stereo not given) | -4% | -6% | -1% | x | 7.6µM*
CCc1ccccc1NC(=O)c1ccc(-c2csc(C)n2)cc1 | u | u | 3.5µM* | x | u
O=C(NCC1CCCO1)c1cccc(C(=O)NCC2CCCO2)c1 (stereo not given) | 0% | 0% | -8% | x | -2%
Cc1ccc2nc(-c3ccc(-c4cccc(Cl)c4)cc3)c(NCc3ccccc3)n2c1 | -2% | -1% | 2% | x | u
Cc1ccn2cc(-c3ccc(O)c(O)c3)nc2c1 | 3.3µM* | 17% | u | x | 3µM*
c1ccc(-c2csc3ncnc(NCc4ccccn4)c23)cc1 | -13% | -18% | -6% | x | -16%
Nc1n[nH]c(N)c1N=Nc1ccc2c(c1)OCO2 | 5% | u | u | 21% | 12µM*
CC(C)c1ccc(NC(=O)c2sccc2-n2cccc2)cc1 | 5% | 2.8µM* | 4µM* | x | u
C[C@H](NC(=O)c1ccco1)C(=O)NCCc1ccc(S(N)(=O)=O)cc1 | 1% | -1% | -6% | x | -2%
O=c1[nH][nH]c(C(F)(F)F)c1C=Nc1ccccc1Cl | 0% | 1% | -4% | -9% | u
SMILES | ELG1 genotox | Rab9 promoter act | NPC1 promoter act | SMN2 splice up | FLuc modulator
Cc1oncc1C(=O)Nc1ccc(C(F)(F)F)cc1 | u | 1.4µM* | u | 11µM* | u
Cn1c(=O)[nH]c2nnc(-c3ccc(Cl)c(Cl)c3)nc2c1=O | u | u | 0.71µM* | x | 3.4µM*
CCN(C(=O)c1cc2cccc(OC)c2oc1=O)c1ccccc1 | -5% | 1% | -4% | 10µM* | 1%
COC(=O)c1cccc(NC(=O)c2cccnc2)c1 | 1% | 4% | -1% | 4% | 1%
CCC(=O)c1cc2c(cc1NC(=O)c1ccc(C)cc1)OCCO2 | u | 0% | -2% | u | -1%
Cc1nc2sc(-c3ccccc3)cc2c(=O)n1N | u | u | 0.1µM* | x | 0.67µM*
COc1ccc([C@]23Cc4cc(OC)c(OC)cc4C(O2)c2c(c4ccccc4oc2=O)O3)cc1 | x | 8%[1.84 µM] | -1%[1.84 µM] | x | -17%[11.5 µM]
COc1cccc(NC(=O)Nc2cccnc2)c1 | 2% | 5% | 17% | x | 17µM*
O=C(COc1cc(Cl)c(Cl)cc1Cl)NC(=O)Nc1ccc2c(c1)OCCO2 | u | u | u | 18µM* | 21µM*
COc1ccccc1C1CC(=O)Oc2c(C(C)C)ccc(C)c21 (stereo not given) | 0% | x | x | x | x
O=C(Nc1cccc([N+](=O)[O-])c1)c1ccc(CN2CCOCC2)cc1 | 7% | 24% | 22% | x | 17µM*
Cc1ccc(C(=O)Nc2nc(-c3nnn(-c4cccc(Cl)c4C)c3C)ns2)cc1C | x | x | x | x | -8%
Cc1ccnc(NC(=O)CSc2nnc3c(n2)[nH]c2ccccc23)c1 | 15% | -12% | 1% | x | -27%
CCNC(=O)N(C)C[C@H]1N[C@@](Cc2ccccc2)(C(=O)OC)[C@H]2C(=O)N(C)C(=O)[C@@H]12 | 1% | x | x | x | x
COc1ccccc1NC(=O)CSc1nnc(-c2ccc(NC(C)=O)cc2)n1C | -2% | 7% | -1% | -5% | -6%
CC(C)c1ccccc1NCC(=O)N1CCN(Cc2ccccc2)CC1 | -8% | 0% | 0% | x | -1%
CCOC(=O)C1C(=O)C=C(c2ccc(C)cc2)CC1c1ccco1 (stereo not given) | 0% | 18% | 2% | -3% | 12µM*
Nc1c(C(=O)Nc2ccc3c(c2)OCCO3)nnn1Cc1cccc(F)c1 | u | 3.2µM* | 3.5µM* | x | u
COC(=O)c1ccc(/C=C(\C#N)c2ccccn2)cc1 | 2.6µM* | 0.89µM* | 1.1µM* | u | 2.4µM*
O=C(NCCS(=O)(=O)N1CCN(c2ccccc2)CC1)c1ccc(Br)o1 | 1% | -4% | 0% | x | 9%
CCn1c(=O)cc(OCC(=O)N2CCN(c3ccc(OC)cc3)CC2)c2ccccc21 | x | x | x | 1% | -5%
Cc1nnc(SCC(=O)c2ccc(Br)cc2)s1 | -1% | 17% | 10% | -8% | 17µM*
CCOc1ccc(N(CC(=O)Nc2ccc(OC)cc2)S(C)(=O)=O)cc1 | u | u | u | 12% | u
Cc1ccc(Sc2ncccc2C(=O)NCC(c2ccc(F)cc2)N2CCOCC2)c(C)c1 (stereo not given) | -1% | -3% | -7% | x | -1%
O=C(Nc1cccc2cccnc12)c1cccc2ccccc12 | 13% | -6% | -1% | -23% | u
Cn1c(N)c(C(=O)COC(=O)/C=C/c2ccccc2)c(=O)n(C)c1=O | 0% | x | x | x | x

Source: PubChem (National Center for Advancing Translational Sciences (NCATS))
